This note sets out measurements from PubChem BioAssay (NCATS).

SMILES strings stand for the structures. Inconclusive results are not listed. Active and inactive are the calls of the source. Calls come from the whole dose curve; as a rule, active = well fitted inhibition curve with a large enough effect; inconclusive = small, poorly fitted or top-dose-only effect; inactive = no such curve, though single readings can be large or run the other way.

Chain of Catechol O-methyltransferase (Homo sapiens) (P21964 whole entry, looked up): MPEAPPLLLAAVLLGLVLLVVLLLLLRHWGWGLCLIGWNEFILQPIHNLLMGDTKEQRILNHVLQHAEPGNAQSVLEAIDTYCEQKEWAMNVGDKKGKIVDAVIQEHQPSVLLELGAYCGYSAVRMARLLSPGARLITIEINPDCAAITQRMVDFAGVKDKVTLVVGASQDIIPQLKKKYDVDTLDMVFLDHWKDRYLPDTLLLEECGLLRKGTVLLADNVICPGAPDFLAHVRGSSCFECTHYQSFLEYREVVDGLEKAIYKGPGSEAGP
Chain of Nicotinamide N-methyltransferase (Homo sapiens) (P40261 whole entry, looked up): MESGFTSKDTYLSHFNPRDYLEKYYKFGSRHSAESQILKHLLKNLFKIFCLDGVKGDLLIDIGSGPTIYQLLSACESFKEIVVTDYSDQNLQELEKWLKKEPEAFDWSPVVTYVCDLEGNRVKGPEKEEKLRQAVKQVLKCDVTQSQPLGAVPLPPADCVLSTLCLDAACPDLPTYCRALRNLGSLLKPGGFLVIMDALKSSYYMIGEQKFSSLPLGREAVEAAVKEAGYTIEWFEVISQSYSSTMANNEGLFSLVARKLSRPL

Tested on in one assay: not listed separately
Kind of assay: Primary qHTS for inhibitors of nuclear receptor binding SET domain protein 2 (NSD2) in an RCH-ACV wild type WT cells (2C) (AID 1645877). Note: nearly all actives have a fitted effect of over 70% in size. To be noted: RCH-ACV (leukaemia line) NSD2 WT (2C) viability, CellTiter-Glo, 72 h; series mostly up to 44.9 µM.
For the compound `N=C(N)c1ccc2nc(-c3cc(CC(=O)NC(CC(=O)O)C(=O)O)cc(-c4cc(S(N)(=O)=O)ccc4O)c3O)[nH]c2c1` (stereo not given), the Potency result is “inactive”.
Turning to `CC/C=C\[C@H](O)[C@H](O)C1=C(C)C(=O)[C@]2(O1)C(=O)N[C@@](O)(C(=O)c1ccccc1)[C@@H]2O`, the Potency entry is “inactive”.
The same measure, in the same setting: the entry for `COc1ccc(CCC(=O)c2c(O)cc(O[C@@H]3O[C@H](CO)[C@@H](O)[C@H](O)[C@H]3O[C@@H]3O[C@@H](C)[C@H](O)[C@@H](O)[C@H]3O)cc2O)cc1O` is “inactive”; for `CC(=O)OC/C(=C/C(=O)O)CC[C@@H]1C(C)=CC(=O)[C@@H]2C(C)(C)CCC[C@@]12C` it is “inactive”.
For the compound `CC1=C2CC(=O)C(C)CC/C=C(\C)CC2OC1=O` (stereo not given), the Potency result is “inactive”.
On to `C/C=C/C1OC2=C(C(=O)OC2(C)O)C(O)C1O` (stereo not given), for which the Potency result was “inactive”.
Consider `COc1cc(/C=C/c2ccccc2)c(C(=O)O)c(O)c1CC=C(C)C`, for which the Potency entry is “inactive”.
For `CC1(C)CCC[C@@]2(C)[C@H]1[C@H](O)C=C(CO)[C@]2(O)CO`, the Potency entry was “inactive”.

A further assay addresses Catechol O-methyltransferase (Homo sapiens) (UniProt P21964). Nature of the assay: Confirmatory Screen for Target Class Profiling of Small Molecule Inhibitors of Methyltransferases (AID 1745852). For activity change, negative = inhibition: % is set by controls: 0 for no effect and ±100 for the full control effect. To be noted: MTase-Glo luminescence, SAH detection, recombinant enzyme; measured here: COMT max response; stronger effect = lower value.
For `O=C(/C=C/c1ccccc1)OC[C@H]1O[C@@H](OC(=O)c2cc(O)c(O)c(O)c2)[C@H](O)[C@@H](O)[C@@H]1O`, the activity is -76.6%.
On the same count and under the same terms, the value for `C=C[C@H]1[C@H](O[C@@H]2O[C@H](CO)[C@@H](O)[C@H](OC(=O)/C=C/c3ccc(O)c(OC)c3)[C@H]2O)OC=C2C(=O)OCC[C@]21O` was -63.6%.
The same measure, in the same setting: the value for `O=C(O)CCc1ccc(NCc2cccc3c2CCCN3CCOc2ccccc2)cc1F` was -3.27%.
The same measure, in the same setting: the figure for `O=C(O)CC1(O)C(=O)Nc2ccccc21` (stereo not given) is 0%.
As for `O=C(O)c1cccc(CN2C(=O)/C(=C(\c3ccccc3)c3ccc(Cl)cc3)c3ccccc32)c1`, the activity is -6.02%.
With `C=CC(C)(O)CC/C=C(\C)COC1O[C@H](CO)[C@@H](O)[C@H](O)[C@H]1O` (stereo not given in full), the activity is -76.9%.
The same measure, in the same setting: the figure for `C=C[C@H]1[C@H](O[C@@H]2O[C@H](CO)[C@@H](O)[C@H](O)[C@H]2O)OC=C(C(=O)OC)[C@H]1CCO` is -72.1%; for `CC(=O)OC/C(=C/C(=O)O)CC[C@@H]1C(C)=CC(=O)[C@@H]2C(C)(C)CCC[C@@]12C` it is -62.3%.

In a further assay the target is Guanidinoacetate N-methyltransferase (Homo sapiens) (UniProt Q14353). The assay is described as above. To be noted: MTase-Glo luminescence, SAH detection, recombinant enzyme; activity change, negative = inhibition: at 57.3 µM (top of the series) unless noted.
Consider `O=C(/C=C/c1ccccc1)OC[C@H]1O[C@@H](OC(=O)c2cc(O)c(O)c(O)c2)[C@H](O)[C@@H](O)[C@@H]1O`, for which the activity change, negative = inhibition was -1.37% [at 29.8 µM].
Take `C=C[C@H]1[C@H](O[C@@H]2O[C@H](CO)[C@@H](O)[C@H](OC(=O)/C=C/c3ccc(O)c(OC)c3)[C@H]2O)OC=C2C(=O)OCC[C@]21O`: the activity change, negative = inhibition is -8.69% [at 29.8 µM].
The same measure, in the same setting: the figure for `O=C(O)CCc1ccc(NCc2cccc3c2CCCN3CCOc2ccccc2)cc1F` is -0.799%.
The same measure, in the same setting: the figure for `O=C(O)CC1(O)C(=O)Nc2ccccc21` (stereo not given) is 0% [at 85.7 µM]; for `O=C(O)c1cccc(CN2C(=O)/C(=C(\c3ccccc3)c3ccc(Cl)cc3)c3ccccc32)c1` it is -1.74%.
For `C=CC(C)(O)CC/C=C(\C)COC1O[C@H](CO)[C@@H](O)[C@H](O)[C@H]1O` (stereo not given in full), the activity change, negative = inhibition is -6.43%.
On the same count and under the same terms, the figure for `C=C[C@H]1[C@H](O[C@@H]2O[C@H](CO)[C@@H](O)[C@H](O)[C@H]2O)OC=C(C(=O)OC)[C@H]1CCO` is -3.63%; for `CC(=O)OC/C(=C/C(=O)O)CC[C@@H]1C(C)=CC(=O)[C@@H]2C(C)(C)CCC[C@@]12C` it is 0%.

Another assay concerns the target Nicotinamide N-methyltransferase (Homo sapiens) (UniProt P40261). The description is as above. To be noted: MTase-Glo luminescence, SAH detection, recombinant enzyme; measured here: NNMT max response; stronger effect = lower value.
As for `O=C(/C=C/c1ccccc1)OC[C@H]1O[C@@H](OC(=O)c2cc(O)c(O)c(O)c2)[C@H](O)[C@@H](O)[C@@H]1O`, the activity is -4.41%.
The same measure, in the same setting: the value for `C=C[C@H]1[C@H](O[C@@H]2O[C@H](CO)[C@@H](O)[C@H](OC(=O)/C=C/c3ccc(O)c(OC)c3)[C@H]2O)OC=C2C(=O)OCC[C@]21O` was -4.35%.
On the same count and under the same terms, the value for `O=C(O)CCc1ccc(NCc2cccc3c2CCCN3CCOc2ccccc2)cc1F` was -32.3%.
Take `O=C(O)CC1(O)C(=O)Nc2ccccc21` (stereo not given): the activity is 4.18%.
In the case of `O=C(O)c1cccc(CN2C(=O)/C(=C(\c3ccccc3)c3ccc(Cl)cc3)c3ccccc32)c1`, the activity was -41.9%.
Still for that read-out and setting: the figure for `C=CC(C)(O)CC/C=C(\C)COC1O[C@H](CO)[C@@H](O)[C@H](O)[C@H]1O` (stereo not given in full) is -3.25%.
Consider `C=C[C@H]1[C@H](O[C@@H]2O[C@H](CO)[C@@H](O)[C@H](O)[C@H]2O)OC=C(C(=O)OC)[C@H]1CCO`, for which the activity is -12.2%.
With `CC(=O)OC/C(=C/C(=O)O)CC[C@@H]1C(C)=CC(=O)[C@@H]2C(C)(C)CCC[C@@]12C`, the activity is -1.14%.

The next assay deals with Phenylethanolamine N-methyltransferase (Homo sapiens) (UniProt P11086). The description is as above. To be noted: MTase-Glo luminescence, SAH detection, recombinant enzyme; measured here: PNMT max response; stronger effect = lower value.
Chain of Phenylethanolamine N-methyltransferase (Homo sapiens) (P11086 whole entry, looked up): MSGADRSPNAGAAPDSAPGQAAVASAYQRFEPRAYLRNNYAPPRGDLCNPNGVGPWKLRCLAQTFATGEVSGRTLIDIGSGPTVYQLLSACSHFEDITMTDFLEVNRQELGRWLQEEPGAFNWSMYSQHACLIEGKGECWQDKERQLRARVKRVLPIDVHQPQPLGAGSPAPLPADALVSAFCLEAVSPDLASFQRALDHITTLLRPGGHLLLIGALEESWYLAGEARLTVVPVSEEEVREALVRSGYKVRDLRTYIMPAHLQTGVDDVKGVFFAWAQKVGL
Consider `O=C(/C=C/c1ccccc1)OC[C@H]1O[C@@H](OC(=O)c2cc(O)c(O)c(O)c2)[C@H](O)[C@@H](O)[C@@H]1O`, for which the activity is -0.813%.
For the compound `C=C[C@H]1[C@H](O[C@@H]2O[C@H](CO)[C@@H](O)[C@H](OC(=O)/C=C/c3ccc(O)c(OC)c3)[C@H]2O)OC=C2C(=O)OCC[C@]21O`, the activity is -4.62%.
The same measure, in the same setting: the figure for `O=C(O)CCc1ccc(NCc2cccc3c2CCCN3CCOc2ccccc2)cc1F` is -5.97%; for `O=C(O)CC1(O)C(=O)Nc2ccccc21` (stereo not given) it is -0.0725%; for `O=C(O)c1cccc(CN2C(=O)/C(=C(\c3ccccc3)c3ccc(Cl)cc3)c3ccccc32)c1` it is -8.16%.
Consider `C=CC(C)(O)CC/C=C(\C)COC1O[C@H](CO)[C@@H](O)[C@H](O)[C@H]1O` (stereo not given in full), for which the activity was -3.19%.
In the case of `C=C[C@H]1[C@H](O[C@@H]2O[C@H](CO)[C@@H](O)[C@H](O)[C@H]2O)OC=C(C(=O)OC)[C@H]1CCO`, the activity is -3.1%.
The same measure, in the same setting: the value for `CC(=O)OC/C(=C/C(=O)O)CC[C@@H]1C(C)=CC(=O)[C@@H]2C(C)(C)CCC[C@@]12C` was -1.13%.
